In the supplement of paper PMC6897291:
Counter-ions that a name gives are not always drawn.

Columns and labels:
U-2932 [1] = assay: growth inhibition by drug alone (1 - RLU/untreated control) (fraction); higher = stronger inhibition; settings: 177Lu-lilotomab satetraxetan 0 ug/ml
Summary of the method: (§1)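 Growth inhibition was calculated from RealTime-Glo RLU against untreated no-drug wells. Values equal 1 − RLU/mean of 48 untreated no-drug wells per plate, read daily from day 3 after 1 h at 37°C. RIVA and U-2932 cells, with or without 18 h pretreatment by a radiolabelled anti-CD37 antibody conjugate (~600 MBq/mg; 0.5 µg/ml RIVA, 1 µg/ml U-2932), were washed and plated at 3,000 cells/well on compound-printed plates at 10/100 nM (RIVA) or 10/1,000 nM (U-2932).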

RIVA [2] = assay: as above; settings: 177Lu-lilotomab satetraxetan 0 ug/ml
Summary of the method: as §1

U-2932 [3] = assay: growth inhibition by drug plus 177Lu-lilotomab satetraxetan (1 - RLU/untreated control) (fraction); higher = stronger inhibition; settings: 177Lu-lilotomab satetraxetan 1 ug/ml
Summary of the method: as §1

RIVA [4] = assay: as above; settings: 177Lu-lilotomab satetraxetan 0.5 ug/ml
Summary of the method: as §1

SMILES | growth inhibition by drug alone (U-2932 [1]; 10 nM, time (day): 3) | growth inhibition by drug alone (U-2932 [1]; 10 nM, time (day): 4) | growth inhibition by drug alone (U-2932 [1]; 10 nM, time (day): 5) | growth inhibition by drug alone (U-2932 [1]; 10 nM, time (day): 6) | growth inhibition by drug alone (U-2932 [1]; 1000 nM, time (day): 3) | growth inhibition by drug alone (U-2932 [1]; 1000 nM, time (day): 4) | growth inhibition by drug alone (U-2932 [1]; 1000 nM, time (day): 5) | growth inhibition by drug alone (U-2932 [1]; 1000 nM, time (day): 6) | growth inhibition by drug alone (RIVA [2]; 10 nM, time (day): 3) | growth inhibition by drug alone (RIVA [2]; 10 nM, time (day): 4) | growth inhibition by drug alone (RIVA [2]; 10 nM, time (day): 5) | growth inhibition by drug alone (RIVA [2]; 10 nM, time (day): 6) | growth inhibition by drug alone (RIVA [2]; 100 nM, time (day): 3) | growth inhibition by drug alone (RIVA [2]; 100 nM, time (day): 4) | growth inhibition by drug alone (RIVA [2]; 100 nM, time (day): 5) | growth inhibition by drug alone (RIVA [2]; 100 nM, time (day): 6) | growth inhibition by drug plus 177Lu-lilotomab satetraxetan (U-2932 [3]; 10 nM, time (day): 3) | growth inhibition by drug plus 177Lu-lilotomab satetraxetan (U-2932 [3]; 10 nM, time (day): 4) | growth inhibition by drug plus 177Lu-lilotomab satetraxetan (U-2932 [3]; 10 nM, time (day): 5) | growth inhibition by drug plus 177Lu-lilotomab satetraxetan (U-2932 [3]; 10 nM, time (day): 6) | growth inhibition by drug plus 177Lu-lilotomab satetraxetan (U-2932 [3]; 1000 nM, time (day): 3) | growth inhibition by drug plus 177Lu-lilotomab satetraxetan (U-2932 [3]; 1000 nM, time (day): 4) | growth inhibition by drug plus 177Lu-lilotomab satetraxetan (U-2932 [3]; 1000 nM, time (day): 5) | growth inhibition by drug plus 177Lu-lilotomab satetraxetan (U-2932 [3]; 1000 nM, time (day): 6) | growth inhibition by drug plus 177Lu-lilotomab satetraxetan (RIVA [4]; 10 nM, time (day): 3) | growth inhibition by drug plus 177Lu-lilotomab satetraxetan (RIVA [4]; 10 nM, time (day): 4) | growth inhibition by drug plus 177Lu-lilotomab satetraxetan (RIVA [4]; 10 nM, time (day): 5) | growth inhibition by drug plus 177Lu-lilotomab satetraxetan (RIVA [4]; 10 nM, time (day): 6) | growth inhibition by drug plus 177Lu-lilotomab satetraxetan (RIVA [4]; 100 nM, time (day): 3) | growth inhibition by drug plus 177Lu-lilotomab satetraxetan (RIVA [4]; 100 nM, time (day): 4) | growth inhibition by drug plus 177Lu-lilotomab satetraxetan (RIVA [4]; 100 nM, time (day): 5) | growth inhibition by drug plus 177Lu-lilotomab satetraxetan (RIVA [4]; 100 nM, time (day): 6)
CC1(C)CNc2cc(NC(=O)c3cccnc3NCc3ccncc3)ccc21 [Motesanib Diphosphate] | 0.0212 | -0.0392 | -0.0873 | -0.298 | -0.0958 | -0.0733 | -0.118 | -0.248 | -0.0638 | -0.211 | -0.283 | -0.584 | -0.22 | -0.341 | -0.349 | -0.452 | -0.0309 | -0.0326 | -0.0402 | 0.00139 | -0.132 | -0.033 | -0.00123 | 0.0914 | 0.361 | 0.516 | 0.536 | 0.546 | 0.45 | 0.537 | 0.536 | 0.512
COc1cccc2c1C(=O)c1c(O)c3c(c(O)c1C2=O)C[C@@](O)(C(=O)CO)C[C@@H]3O[C@H]1C[C@H](N)[C@@H](O)[C@H](C)O1 [Epirubicin Hydrochloride] | 0.0435 | 0.0793 | 0.0717 | 0.093 | 0.943 | 0.964 | 0.975 | 0.98 | -0.0808 | 0.0051 | 0.0307 | 0.0473 | 0.436 | 0.719 | 0.848 | 0.91 | 0.24 | 0.323 | 0.39 | 0.484 | 0.965 | 0.977 | 0.982 | 0.986 | 0.734 | 0.792 | 0.829 | 0.863 | 0.887 | 0.93 | 0.949 | 0.967
COc1cc2nccc(Oc3ccc(NC(=O)Nc4cc(C)on4)c(Cl)c3)c2cc1OC [Tivozanib (AV-951)] | 0.14 | 0.0745 | -0.00279 | -0.0876 | 0.0629 | 0.0968 | 0.0897 | 0.0763 | 0.0535 | 0.0633 | 0.0278 | -0.222 | 0.0881 | 0.104 | 0.0755 | 0.00134 | 0.0499 | 0.0836 | 0.127 | 0.144 | 0.13 | 0.217 | 0.26 | 0.368 | 0.453 | 0.547 | 0.57 | 0.565 | 0.438 | 0.535 | 0.537 | 0.526
CCOc1ccc(Nc2nc(-c3c(C)nc4ccccn34)cs2)cc1 | 0.225 | 0.209 | 0.0949 | 0.0852 | 0.961 | 0.972 | 0.979 | 0.982 | 0.0293 | 0.0644 | -0.0241 | -0.237 | 0.931 | 0.948 | 0.951 | 0.952 | 0.151 | 0.185 | 0.267 | 0.311 | 0.968 | 0.978 | 0.983 | 0.987 | 0.559 | 0.602 | 0.61 | 0.62 | 0.945 | 0.965 | 0.97 | 0.973
